Experimental data reported in PubChem BioAssay (Tox21).
Inconclusive results are not listed. Where a call stands in place of a potency, no number is given. Some compounds were tested as several samples or in several runs, with calls that do not always agree. The source made the active and inactive calls. The call rests on the fitted dose curve; in most records, active means well fitted inhibition curve with a large enough effect in the repeat runs; inconclusive means weak or mixed curves, or effect the other way; inactive means no such curve, though single readings can be large or run the other way.

Each compound was assayed against Nuclear receptor ROR-gamma (Homo sapiens) (UniProt P51449) (assay: qHTS assay to identify small molecule antagonists of the retinoid-related orphan receptor gamma (ROR-gamma) signaling pathway (AID 1159521; further: nearly all actives have a fitted effect of over 50% in size)). Details: Tet-on RORgamma CHO cells, RORE-luciferase, 16 h; series mostly up to 92.4 µM.
Procedure, shortened: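 Decreased RORE-driven luciferase luminescence indicates antagonism. Tet-on RORγ CHO cells received compound, then 1 uM final doxycycline 2 h later; signal read after 16 h incubation.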
Potency means the concentration at half of the fitted maximal effect.

Compound | Potency
COC(=O)c1ccccc1C(=O)OC | inactive
O=c1n(Cl)c(=O)n(Cl)c(=O)n1Cl | inactive
O=C1CCCN1 | inactive
Clc1ccc(Cl)cc1 | inactive
O=c1[nH]c(=O)[nH]c(=O)[nH]1 | inactive
CNC(=O)Oc1ccccc1OC(C)C | inactive
CC(=O)C=C(C)C | inactive
CCOC(=O)c1ccccc1C(=O)OCC | inactive
C1CC2OC2CC1C1CO1 (configuration not stated) | inactive
COC(=O)NC(=S)Nc1ccccc1NC(=S)NC(=O)OC | inactive
COC(=O)c1ccccc1N | inactive
Cc1ccc(N)cc1N | inactive
O=[N+]([O-])c1ccccc1 | inactive
O=NN1CCCC1 | 10.1 µM (active) and inactive
CN(C)CCO | inactive
CCC[CH2][Sn]([Cl])([Cl])[Cl] | inactive
CC(C)NC(=O)N1CC(=O)N(c2cc(Cl)cc(Cl)c2)C1=O | inactive
c1ccc(-c2ccccc2)cc1 | inactive
Cc1cc(Cl)ccc1O | inactive
CCC[N+](=O)[O-] | 4.25 µM (active) and inactive
Cc1ccc([N+](=O)[O-])cc1C | inactive
C=CC(N)=O | inactive
CC1OC(C)OC(C)O1 (configuration not stated) | inactive
C[C@]12CC[C@H]3[C@@H](CC[C@@]45O[C@@H]4C(O)=C(C#N)C[C@]35C)[C@@H]1CC[C@@H]2O | 48.6 µM (active)
Nc1ccc(Br)cc1 | inactive
COc1ccc2c3c1O[C@H]1[C@@H](O)C=C[C@H]4[C@@H](C2)N(C)CC[C@@]341 | 60.1 µM (active) and inactive
O=[N+]([O-])c1ccc(Oc2ccc(Cl)cc2Cl)cc1 | inactive
